Experimental data published in PubChem BioAssay AID1159580 (chemical genetic matrix, 2015).
Screen size: about 5,500 compounds; about 2,000 (36%) were called active. Another 18% or so got no clear call; they are omitted. Cut-off read from the data, not from the text of the source: active = normalized growth mostly below about 0.91 (no sharp cut-off); inconclusive = no clear call, values can overlap the other calls; inactive = mostly above about 0.92. This is one part of the list.

Experiment: chemical genetic growth profiling, strain panel (AID 1159580);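 note: tested at 20 µM; growth read once vehicle control cultures reached saturation at 30 °C; 1 = growth at the plate median or of vehicle wells; lower values mean less growth of the strain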
Details: S. cerevisiae deletion strains, growth OD

Measured: normalized growth

CCC(=O)OCC(=O)C1(OC(=O)CC)C(C)CC2C3C(Cl)CC4=CC(=O)C=CC4(C)C3C(O)CC21C (stereo not given)
inactive: locus YAL021C, strain ccr4, stronger effect = lower value 1.02 | locus YAL026C, strain drs2, stronger effect = lower value 1.03 | locus YAL030W, strain snc1, stronger effect = lower value 1.01 | locus YBL061C, strain skt5, stronger effect = lower value 1.01 | locus YBR009C, strain hhf1, stronger effect = lower value 1.09 | locus YBR023C, strain chs3, stronger effect = lower value 1.02 | locus YBR171W, strain sec66, stronger effect = lower value 1.04 | locus YBR231C, strain swc5, stronger effect = lower value 1.02 | locus YBR279W, strain paf1, stronger effect = lower value 1.01 | locus YCL011C, strain gbp2, stronger effect = lower value 1.06 | locus YCL016C, strain dcc1, stronger effect = lower value 1.04 | locus YCL069W, strain vba3, stronger effect = lower value 1.04 | locus YCR088W, strain abp1, stronger effect = lower value 1.03 | locus YDL005C, strain med2, stronger effect = lower value 1.02 | locus YDL040C, strain nat1, stronger effect = lower value 1.01 | locus YDR001C, strain nth1, stronger effect = lower value 1.04 | locus YDR069C, strain doa4, stronger effect = lower value 1.02 | locus YDR137W, strain rgp1, stronger effect = lower value 1.03 | locus YDR159W, strain sac3, stronger effect = lower value 1.01 | locus YDR195W, strain ref2 1 | locus YDR297W, strain sur2, stronger effect = lower value 1.03 | locus YDR334W, strain swr1, stronger effect = lower value 1.02 | locus YDR335W, strain msn5, stronger effect = lower value 1.05 | locus YDR392W, strain spt3, stronger effect = lower value 1.08 | locus YEL003W, strain gim4, stronger effect = lower value 1.04 | locus YEL037C, strain rad23, stronger effect = lower value 1.05 | locus YEL061C, strain CIN8 (second series), stronger effect = lower value 1.02 | locus YER015W, strain faa2, stronger effect = lower value 1.01 | locus YER016W, strain bim1, stronger effect = lower value 1.04 | locus YER111C, strain swi4, stronger effect = lower value 1.04 | locus YER155C, strain BEM2 (second series), stronger effect = lower value 1.08 | locus YFR010W, strain ubp6, stronger effect = lower value 1.02 | locus YGL167C, strain pmr1, stronger effect = lower value 1.06 | locus YGL173C, strain kem1, stronger effect = lower value 1.02 | locus YGL227W, strain vid30, stronger effect = lower value 1.01 | locus YGL240W, strain doc1, stronger effect = lower value 1.01 | locus YGL253W, strain hxk2, stronger effect = lower value 1.02 | locus YHR013C, strain ard1, stronger effect = lower value 1.08 | locus YHR027C, strain rpn1, stronger effect = lower value 1.03 | locus YHR142W, strain chs7, stronger effect = lower value 1.04 | locus YJL092W, strain hpr5, stronger effect = lower value 1.04 | locus YJL095W, strain BCK1 (second series), stronger effect = lower value 1.06 | locus YJL115W, strain asf1, stronger effect = lower value 1.02 | locus YJL129C, strain trk1, stronger effect = lower value 0.987 | locus YJL154C, strain vps35, stronger effect = lower value 1.03 | locus YJL164C, strain tpk1, stronger effect = lower value 1.07 | locus YJL166W, strain qcr8, stronger effect = lower value 1 | locus YKL160W, strain elf1, stronger effect = lower value 1.04 | locus YKR026C, strain gcn3, stronger effect = lower value 1.03 | locus YKR091W, strain srl3, stronger effect = lower value 1.03 | locus YLL001W, strain dnm1, stronger effect = lower value 1.06 | locus YLL026W, stronger effect = lower value 1.04 | locus YLL041C, strain sdh2, stronger effect = lower value 1.05 | locus YLR027C, strain aat2, stronger effect = lower value 1.06 | locus YLR221C, strain rsa3, stronger effect = lower value 1.07 | locus YLR258W, strain gsy2, stronger effect = lower value 1.07 | locus YLR262C, strain YPT6 (second series), stronger effect = lower value 1.04 | locus YLR320W, strain mms22, stronger effect = lower value 1.02 | locus YLR342W, strain FKS1, stronger effect = lower value 1.03 | locus YLR357W, strain rsc2, stronger effect = lower value 1.09 | locus YLR370C, strain arc18, stronger effect = lower value 1.03 | locus YLR384C, strain iki3, stronger effect = lower value 1.03 | locus YML120C, strain ndi1, stronger effect = lower value 1.02 | locus YMR058W, strain fet3, stronger effect = lower value 1.02 | locus YMR125W, strain sto1, stronger effect = lower value 1.07 | locus YMR129W, stronger effect = lower value 1.03 | locus YMR205C, strain PFK2, stronger effect = lower value 1.02 | locus YMR231W, strain pep5, stronger effect = lower value 1.03 | locus YNL071W, strain lat1, stronger effect = lower value 1.02 | locus YNL209W, strain ssb2, stronger effect = lower value 1.01 | locus YNL248C, strain rpa49, stronger effect = lower value 1.03 | locus YNL322C, strain KRE1 (second series), stronger effect = lower value 1.01 | locus YNR049C, strain mso1, stronger effect = lower value 1.03 | locus YOR001W, strain rrp6, stronger effect = lower value 1.04 | locus YOR070C, strain gyp1, stronger effect = lower value 1.02 | locus YOR080W, strain dia2, stronger effect = lower value 1.02 | locus YOR083W, strain WHI5, stronger effect = lower value 1.04 | locus YOR106W, strain vam3, stronger effect = lower value 1 | locus YOR265W, strain rbl2, stronger effect = lower value 1.02 | locus YOR270C, strain vph1, stronger effect = lower value 0.923 | locus YOR290C, strain snf2, stronger effect = lower value 1.06 | locus YPL051W, strain arl3, stronger effect = lower value 1.04 | locus YPL078C, strain atp4, stronger effect = lower value 0.999 | locus YPL106C, strain sse1, stronger effect = lower value 1.12 | locus YPL240C, strain hsp82, stronger effect = lower value 1.02
